Assay results: PMC5540273 (PLoS ONE, 2017)

Tests used:
Details in all cases: concentration: 1 μM, replicates: in singlicate; n = 1
AMPK-alpha2 = tested on: T1, AMPK-alpha2
T1 construct: gene PRKAA2

ANKK1 = tested on: ANKK1
ARK5 = tested on: T2, ARK5
T2 construct: gene NUAK1

ASK1 = tested on: T3, ASK1
T3 construct: gene MAP3K5

ASK2 = tested on: T4, ASK2
T4 construct: gene MAP3K6

AURKA = tested on: AURKA
AURKB = tested on: AURKB
AURKC = tested on: AURKC
AXL = tested on: AXL
BIKE = tested on: T5, BIKE
T5 construct: gene BMP2K

BLK = tested on: BLK
BMPR1A = tested on: BMPR1A
BMPR1B = tested on: BMPR1B
BMPR2 = tested on: BMPR2
BMX = tested on: BMX
BRAF = tested on: BRAF
BRK = tested on: T6, BRK
T6 construct: gene PTK6

BRSK1 = tested on: BRSK1
BRSK2 = tested on: BRSK2
BTK = tested on: BTK
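Note: KINOMEscan kinase panel screen.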

SMILES | %Inh (AMPK-alpha2) | %Inh (ANKK1) | %Inh (ARK5) | %Inh (ASK1) | %Inh (ASK2) | %Inh (AURKA) | %Inh (AURKB) | %Inh (AURKC) | %Inh (AXL) | %Inh (BIKE) | %Inh (BLK) | %Inh (BMPR1A) | %Inh (BMPR1B) | %Inh (BMPR2) | %Inh (BMX) | %Inh (BRAF) | %Inh (BRK) | %Inh (BRSK1) | %Inh (BRSK2) | %Inh (BTK)
COc1ccc(COc2cc(-n3cnc4ccccc43)sc2C(N)=O)cc1 [GSK1024304] | 0% | 8% | 14% | 0% | 0% | 2% | 0% | 12% | 0% | 25% | 37% | 0% | 0% | 0% | 0% | 0% | 3% | 0% | 5% | 0%
CC(C)(C)n1cnc2c(N)ncnc21 [SKF-97359] | 0% | 0% | 19% | 0% | 0% | 0% | 15% | 0% | 45% | 0% | 0% | 0% | 0% | 36% | 0% | 0% | 0% | 0% | 3% | 19%
c1ccc(-c2n[nH]cc2-c2ccnc3ccccc23)nc1 [GW271431] | 11% | 22% | 5% | 0% | 0% | 12% | 20% | 10% | 11% | 24% | 49% | 0% | 13% | 0% | 22% | 0% | 22% | 0% | 0% | 0%
CN1c2ccc(CNc3ccc(F)cc3)cc2-c2c(cnn2C)S1(=O)=O | 13% | 0% | 6% | 0% | 3% | 0% | 21% | 0% | 11% | 0% | 0% | 0% | 0% | 0% | 0% | 36% | 0% | 0% | 0% | 0%
Nc1nc(-c2ccc3c(N)n[nH]c3c2)cc(N2CCCC2)n1 [GSK2227430] | 0% | 4% | 17% | 0% | 0% | 0% | 0% | 37% | 0% | 33% | 7% | 0% | 0% | 0% | 1% | 0% | 20% | 0% | 0% | 0%
O=C(Nc1cccc(-c2nn3ncccc3c2-c2ccnc(Nc3cccc(C(F)(F)F)c3)n2)c1)c1c(F)cccc1F [GSK299495] | 15% | 0% | 12% | 1% | 3% | 9% | 29% | 56% | 6% | 19% | 95.9% | 0% | 0% | 23% | 72% | 69% | 71% | 0% | 0% | 66%
O=c1cc(N2CCOCC2)nc2n(Cc3cccc(Cl)c3Cl)c(C3CC3)nn12 [GSK2358994] | 0% | 0% | 0% | 0% | 0% | 0% | 4% | 0% | 3% | 0% | 0% | 15% | 0% | 13% | 19% | 0% | 0% | 3% | 0% | 0%
N#Cc1ccc(-c2cc(-c3c[nH]nc3-c3ccccn3)ccn2)cc1 [GW693028] | 49% | 0% | 27% | 0% | 0% | 0% | 32% | 0% | 0% | 11% | 17% | 0% | 15% | 6% | 5% | 11% | 30% | 0% | 0% | 0%
COCCNC(=O)c1ccc(-c2cc(C(=O)NC3CC3)cc(F)c2C)cc1 [GW868318] | 0% | 11% | 0% | 5% | 26% | 27% | 33% | 0% | 0% | 7% | 0% | 19% | 19% | 46% | 7% | 10% | 0% | 0% | 18% | 0%
